# From PubChem BioAssay AID651791 (National Center for Advancing Translational Sciences (NCATS), 2012)
# Inconclusive results are not listed. Calls of active or inactive are those of the source. The call rests on the fitted dose curve; in most records, active means well fitted inhibition curve with a large enough effect; inconclusive means small, poorly fitted or top-dose-only effect; inactive means no such curve, though single readings can be large or run the other way.
# Assay: InCell qHTS Assay for Inhibitors of the mTORC1 Signaling Pathway in MEF (Tsc2-/-, p53-/-) Cells: Hit Validation;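 further: phospho-S6 Ser235/236 signal normalized to propidium iodide cell count per well; nearly all actives have a fitted effect of over 75% in size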
# Conditions: phospho-rpS6 immunofluorescence, 24 h; activity change, negative = inhibition: at 38.3 µM (top of the series)
# Potency means the concentration at half of the fitted maximal effect.
Structure (SMILES),"activity change, negative = inhibition",Potency
CCc1nn(CC(=O)NCc2ccccc2Cl)c(=O)c2cccn12,-100%,
O=C(Nc1ccccc1)N(Cc1cccc(Cl)c1)c1ccccn1,-100%,
COc1cc(NC(=O)Cn2nc(C(F)(F)F)c3c2CCCC3)c(OC)cc1Cl,-100%,
CCN(c1ccccc1)S(=O)(=O)c1ccc(NC(=O)c2nc(S(C)(=O)=O)ncc2Cl)cc1,,3.69 µM (active)
CS(=O)(=O)c1ncc(Cl)c(C(=O)N(Cc2ccc(Cl)cc2)Cc2ccco2)n1,,3.29 µM (active)
Brc1ccc(Nc2c3c(nc4nncn24)CCC3)cc1,-100%,
Cc1ccc(C)c(N2CCN(CCCNC(=O)c3nnc(Cc4ccc(F)cc4Cl)o3)CC2)c1,1.72%,
Cc1cccc(CS(=O)(=O)c2ncc(Cl)c(C(=O)Nc3nnc(C(C)C)s3)n2)c1,,13.1 µM (active)
O=C(NCc1ccc(Cl)cc1)C(=O)NCC(c1cccs1)S(=O)(=O)c1ccc(Cl)cc1 (configuration not stated),-100%,
CCOC(=O)c1cnc2ccc(C)cc2c1Nc1ccc(N(CC)CC)cc1,-100%,
COc1cc(C(=O)CC2(O)C(=O)N(Cc3ccccc3Cl)c3ccccc32)cc(OC)c1OC (configuration not stated),-3.93%,
Cc1cccc(N2CCN(c3ncnc4c3nc3n4CCCCC3)CC2C)c1 (configuration not stated),,5.85 µM (active)
Cc1ccc(-c2nnc(Nc3ccc(O)cc3)c3ccccc23)cc1S(=O)(=O)N1CCCCC1,-100%,
CC1=Nc2cc(C(=O)NCCc3ccc(Cl)cc3)ccc2Sc2ccc(C)cc21,-100%,
Cc1ccc(NC(=O)c2nc(S(=O)(=O)Cc3cccc(C)c3)ncc2Cl)cc1,,14.7 µM (active)
O=C(NCCN1CCN(c2cccc(Cl)c2)CC1)Nc1ccccc1C(F)(F)F,-100%,
CCOC(=O)c1ccc(N2C(=O)c3n[nH]c(C)c3C2c2cccc(Br)c2)cc1 (configuration not stated),-100%,
Cc1ccc(Nc2nc(C(N)=O)c(NC(=O)c3ccccc3Br)s2)cc1,-17.8%,
C#CCN1C(=O)C(O)(CC(=O)c2ccc(OC)c(OC)c2)c2cc(Br)ccc21 (configuration not stated),-100%,

Structure (SMILES),"activity change, negative = inhibition",Potency
CCCN1C(=O)C(O)(CC(=O)c2ccc(C(C)C)cc2)c2ccccc21 (configuration not stated),-100%,
O=C(COc1ccc(F)cc1)Nc1ccc(Cl)c(-c2nc3ccccc3[nH]2)c1,-100%,
CCOc1ccc(N(Cc2ccccc2)C(=O)c2nc(S(C)(=O)=O)ncc2Cl)cc1,,2.93 µM (active)
COc1ccc(OC)c(NC(=O)c2nnn(CC(=O)Nc3ccc(C(C)C)cc3)c2N)c1,-100%,
CC(C)c1nnc(NC(=O)c2nc(S(=O)(=O)Cc3ccccc3)ncc2Cl)s1,,3.29 µM (active)
Cc1c(C(=O)OC2CCC(C)CC2)[nH]c2c1C(=O)CC(c1ccc(F)cc1)C2 (configuration not stated),-1.27%,
CCCCN(C)C(=O)CSc1c2c(nc3ccc(Cl)cc13)CCCC2,-100%,
O=C(NCCSc1c(-c2ccc(F)cc2)[nH]c2ccccc12)c1ccc(S(=O)(=O)N2CCOCC2)cc1,-100%,
CCCN1CCN(c2ncnc3sc(C(=O)Nc4ccc(OC(F)(F)F)cc4)c(C)c23)CC1,-100%,
Cc1ccc(C)c(NC(=O)c2nc(S(=O)(=O)Cc3ccc(F)cc3)ncc2Cl)c1,,3.29 µM (active)
Nc1nnc(SCC(=O)Nc2cccc(F)c2)s1,-100%,
CCOC(=O)c1[nH]c2ccccc2c1NC(=O)c1ccccc1OCC,-100%,
CCCN1C(=O)C(Cc2nc3ccccc3c(=O)n2CC)c2cc(Br)ccc21 (configuration not stated),-100%,
CC(C)(C)C1CCc2c(sc(NC(=O)C3c4ccccc4Oc4ccccc43)c2C(N)=O)C1 (configuration not stated),-100%,
COC(=O)c1ccc(Nc2nnc(-c3ccc(C)c(S(=O)(=O)N4CCN(C)CC4)c3)c3ccccc23)cc1,-100%,
CC1=Nc2cc(C(=O)NC3CCCC3)ccc2Sc2ccc(Cl)cc21,-100%,
CCOc1cc(C(=O)Nc2ccc(-c3cn4cccnc4n3)cc2)cc(OCC)c1OCC,-100%,
COc1ccc(N2CCN(C(=O)C(C)n3nc(C)c4sc5ccccc5c4c3=O)CC2)cc1 (configuration not stated),-100%,
